Data taken from the supplement of paper PMC11732987, “Enantioselective OTUD7B fragment discovery through chemoproteomics screening and high-throughput optimisation” (Communications Chemistry, 2025).

What was measured:
Experiment in all cases: log2 ratio of Biotin-Ahx-Ub-VS probe labelling (fragment/DMSO); higher = less target engagement (more negative = stronger competition), active = hit call of the paper (q ≤ 0.05, log2 ratio ≤ -1)
Settings in all cases: compound concentration: 200 uM; treatment time: 3 h
USP42 = molecular target: T1, USP42 (UniProt Q9H9J4)
T1 sequence (whole entry): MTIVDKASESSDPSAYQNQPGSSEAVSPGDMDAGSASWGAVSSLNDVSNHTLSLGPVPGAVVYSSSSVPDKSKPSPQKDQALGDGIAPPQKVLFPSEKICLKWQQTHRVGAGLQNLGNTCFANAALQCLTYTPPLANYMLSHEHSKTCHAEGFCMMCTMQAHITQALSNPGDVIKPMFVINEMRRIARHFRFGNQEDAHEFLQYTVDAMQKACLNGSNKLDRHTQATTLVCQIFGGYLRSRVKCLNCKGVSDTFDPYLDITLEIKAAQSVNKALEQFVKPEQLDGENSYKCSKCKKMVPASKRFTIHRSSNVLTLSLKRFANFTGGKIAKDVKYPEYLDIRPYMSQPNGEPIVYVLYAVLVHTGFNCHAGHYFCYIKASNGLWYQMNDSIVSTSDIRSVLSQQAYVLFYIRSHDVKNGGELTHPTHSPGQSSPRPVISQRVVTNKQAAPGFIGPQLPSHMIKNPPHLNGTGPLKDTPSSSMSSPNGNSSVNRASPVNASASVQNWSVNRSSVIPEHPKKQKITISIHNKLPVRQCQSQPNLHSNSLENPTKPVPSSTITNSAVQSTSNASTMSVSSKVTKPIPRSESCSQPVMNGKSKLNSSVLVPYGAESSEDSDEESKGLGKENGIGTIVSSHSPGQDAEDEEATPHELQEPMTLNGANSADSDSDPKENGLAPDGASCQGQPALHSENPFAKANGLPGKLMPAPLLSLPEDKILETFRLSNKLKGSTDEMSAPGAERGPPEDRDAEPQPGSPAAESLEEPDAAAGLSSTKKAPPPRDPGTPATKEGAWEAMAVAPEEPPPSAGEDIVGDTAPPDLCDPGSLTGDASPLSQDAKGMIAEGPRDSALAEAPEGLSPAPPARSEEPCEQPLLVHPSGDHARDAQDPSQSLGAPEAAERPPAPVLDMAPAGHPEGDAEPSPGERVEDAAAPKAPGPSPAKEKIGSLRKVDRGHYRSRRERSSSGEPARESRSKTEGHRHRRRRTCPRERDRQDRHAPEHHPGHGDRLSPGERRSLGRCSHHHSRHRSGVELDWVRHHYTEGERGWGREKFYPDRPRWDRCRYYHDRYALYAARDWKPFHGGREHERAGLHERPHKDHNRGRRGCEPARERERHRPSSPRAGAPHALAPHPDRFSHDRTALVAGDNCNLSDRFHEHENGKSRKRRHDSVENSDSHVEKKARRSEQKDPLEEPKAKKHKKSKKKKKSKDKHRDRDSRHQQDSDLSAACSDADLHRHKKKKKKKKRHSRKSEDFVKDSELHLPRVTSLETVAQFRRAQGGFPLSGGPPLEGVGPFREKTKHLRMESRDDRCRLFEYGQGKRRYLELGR
Method in brief: (§1)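 Triplicate samples of HEK293T lysate, 495 µg each, received fragment at 200 µM or vehicle for 3 h, followed by Biotin-Ahx-Ub-VS (0.5 µM final) for 1 h. After NeutrAvidin enrichment of labelled DUBs and LysC/trypsin digestion, peptides were run by diaPASEF LC-MS/MS. The values are average log2 fragment/vehicle ratios from global-median-normalised Spectronaut label-free quantities, tested by unpaired t-test on proteins having ≥2 unique peptides.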

USP46 = USP46 (UniProt P62068)
Method in brief: as §1

USP47 = molecular target: T2, USP47 (UniProt Q96K76)
T2 sequence (whole entry): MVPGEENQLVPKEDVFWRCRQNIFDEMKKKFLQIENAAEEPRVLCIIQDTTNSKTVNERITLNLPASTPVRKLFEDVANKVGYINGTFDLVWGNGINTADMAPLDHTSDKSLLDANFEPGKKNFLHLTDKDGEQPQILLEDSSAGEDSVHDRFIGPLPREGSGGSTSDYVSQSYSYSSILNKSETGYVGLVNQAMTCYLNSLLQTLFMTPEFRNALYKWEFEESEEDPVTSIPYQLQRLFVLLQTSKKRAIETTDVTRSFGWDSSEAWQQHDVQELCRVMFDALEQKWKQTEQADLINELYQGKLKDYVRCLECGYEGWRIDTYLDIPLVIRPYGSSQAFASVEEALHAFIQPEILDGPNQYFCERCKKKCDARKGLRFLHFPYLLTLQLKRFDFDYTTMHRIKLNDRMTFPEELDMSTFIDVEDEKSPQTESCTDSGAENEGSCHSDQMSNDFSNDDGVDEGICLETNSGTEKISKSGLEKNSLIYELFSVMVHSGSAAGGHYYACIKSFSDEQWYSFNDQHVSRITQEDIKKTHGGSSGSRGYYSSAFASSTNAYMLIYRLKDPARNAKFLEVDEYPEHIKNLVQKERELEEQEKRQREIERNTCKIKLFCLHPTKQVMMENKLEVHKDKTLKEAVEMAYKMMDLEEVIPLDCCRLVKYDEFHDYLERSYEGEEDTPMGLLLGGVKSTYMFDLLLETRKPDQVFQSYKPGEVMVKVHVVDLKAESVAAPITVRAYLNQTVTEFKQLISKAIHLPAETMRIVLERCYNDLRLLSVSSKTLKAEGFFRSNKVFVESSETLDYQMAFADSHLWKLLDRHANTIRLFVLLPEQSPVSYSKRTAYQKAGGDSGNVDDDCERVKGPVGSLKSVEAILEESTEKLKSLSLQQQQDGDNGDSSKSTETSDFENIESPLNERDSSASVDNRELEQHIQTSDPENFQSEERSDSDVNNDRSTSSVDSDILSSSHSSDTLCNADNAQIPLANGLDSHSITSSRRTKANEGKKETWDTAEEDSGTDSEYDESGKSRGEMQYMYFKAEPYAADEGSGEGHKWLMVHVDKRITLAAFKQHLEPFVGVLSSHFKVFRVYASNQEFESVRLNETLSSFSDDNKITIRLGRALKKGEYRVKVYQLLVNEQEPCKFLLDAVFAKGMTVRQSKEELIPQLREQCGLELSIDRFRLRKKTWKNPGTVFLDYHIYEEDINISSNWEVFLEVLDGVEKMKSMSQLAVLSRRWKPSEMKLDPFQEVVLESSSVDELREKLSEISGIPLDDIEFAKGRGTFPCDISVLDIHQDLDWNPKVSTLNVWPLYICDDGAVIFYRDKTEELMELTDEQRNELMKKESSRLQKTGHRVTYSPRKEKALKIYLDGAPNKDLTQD
Method in brief: as §1

USP48 = molecular target: T3, USP48 (UniProt Q86UV5)
T3 sequence (whole entry): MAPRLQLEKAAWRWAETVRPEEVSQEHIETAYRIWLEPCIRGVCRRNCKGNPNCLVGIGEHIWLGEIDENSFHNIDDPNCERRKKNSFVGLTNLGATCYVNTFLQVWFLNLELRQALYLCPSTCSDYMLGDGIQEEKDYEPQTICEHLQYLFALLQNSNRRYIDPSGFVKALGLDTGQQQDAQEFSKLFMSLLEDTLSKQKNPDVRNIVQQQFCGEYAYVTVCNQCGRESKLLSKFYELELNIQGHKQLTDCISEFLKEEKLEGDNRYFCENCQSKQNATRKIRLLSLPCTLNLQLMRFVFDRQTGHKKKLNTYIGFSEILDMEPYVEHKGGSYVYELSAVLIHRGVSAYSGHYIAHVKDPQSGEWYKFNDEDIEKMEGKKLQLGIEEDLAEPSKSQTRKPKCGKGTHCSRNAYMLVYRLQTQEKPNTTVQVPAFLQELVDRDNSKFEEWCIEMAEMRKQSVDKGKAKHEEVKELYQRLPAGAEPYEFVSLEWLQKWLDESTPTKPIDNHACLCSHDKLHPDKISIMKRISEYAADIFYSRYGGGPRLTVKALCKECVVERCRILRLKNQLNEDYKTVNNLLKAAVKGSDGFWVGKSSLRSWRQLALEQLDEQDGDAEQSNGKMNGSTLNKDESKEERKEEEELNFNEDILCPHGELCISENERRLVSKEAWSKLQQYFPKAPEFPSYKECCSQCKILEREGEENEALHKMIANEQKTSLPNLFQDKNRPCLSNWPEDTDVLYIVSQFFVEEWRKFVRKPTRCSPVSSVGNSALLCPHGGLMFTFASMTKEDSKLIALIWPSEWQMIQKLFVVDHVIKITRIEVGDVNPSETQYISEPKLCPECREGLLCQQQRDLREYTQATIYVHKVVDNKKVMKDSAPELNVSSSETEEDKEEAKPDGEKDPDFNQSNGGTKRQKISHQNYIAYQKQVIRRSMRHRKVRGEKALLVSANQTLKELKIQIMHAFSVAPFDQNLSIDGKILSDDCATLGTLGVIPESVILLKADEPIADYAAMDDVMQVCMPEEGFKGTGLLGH
Method in brief: as §1

USP5 = molecular target: T4, USP5 (UniProt P45974)
T4 sequence (whole entry): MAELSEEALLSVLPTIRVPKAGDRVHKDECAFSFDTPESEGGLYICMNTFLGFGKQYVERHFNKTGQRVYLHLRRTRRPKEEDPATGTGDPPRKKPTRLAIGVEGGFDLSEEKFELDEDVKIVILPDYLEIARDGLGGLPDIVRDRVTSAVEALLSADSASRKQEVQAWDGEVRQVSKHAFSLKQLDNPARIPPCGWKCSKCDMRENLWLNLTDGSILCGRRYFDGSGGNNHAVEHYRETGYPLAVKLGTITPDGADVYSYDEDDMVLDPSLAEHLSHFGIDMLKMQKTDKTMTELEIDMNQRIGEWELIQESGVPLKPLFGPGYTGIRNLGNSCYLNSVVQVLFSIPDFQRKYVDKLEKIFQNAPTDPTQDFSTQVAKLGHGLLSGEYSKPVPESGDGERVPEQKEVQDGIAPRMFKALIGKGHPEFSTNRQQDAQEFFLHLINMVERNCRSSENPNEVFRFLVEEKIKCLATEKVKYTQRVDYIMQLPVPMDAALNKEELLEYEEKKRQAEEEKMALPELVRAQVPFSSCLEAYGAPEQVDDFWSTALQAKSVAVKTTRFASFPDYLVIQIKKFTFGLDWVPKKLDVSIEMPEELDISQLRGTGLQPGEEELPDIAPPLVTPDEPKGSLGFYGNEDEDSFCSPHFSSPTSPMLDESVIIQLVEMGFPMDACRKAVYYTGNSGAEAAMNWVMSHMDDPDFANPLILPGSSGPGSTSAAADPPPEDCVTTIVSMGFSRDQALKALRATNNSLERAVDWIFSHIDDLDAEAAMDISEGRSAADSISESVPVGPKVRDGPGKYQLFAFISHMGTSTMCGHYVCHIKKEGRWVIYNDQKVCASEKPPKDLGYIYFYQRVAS
Method in brief: as §1

USP54 = USP54 (UniProt Q70EL1)
Method in brief: as §1

USP7 = USP7 (UniProt Q93009)
Method in brief: as §1

USP8 = molecular target: T5, USP8 (UniProt P40818)
T5 sequence (whole entry): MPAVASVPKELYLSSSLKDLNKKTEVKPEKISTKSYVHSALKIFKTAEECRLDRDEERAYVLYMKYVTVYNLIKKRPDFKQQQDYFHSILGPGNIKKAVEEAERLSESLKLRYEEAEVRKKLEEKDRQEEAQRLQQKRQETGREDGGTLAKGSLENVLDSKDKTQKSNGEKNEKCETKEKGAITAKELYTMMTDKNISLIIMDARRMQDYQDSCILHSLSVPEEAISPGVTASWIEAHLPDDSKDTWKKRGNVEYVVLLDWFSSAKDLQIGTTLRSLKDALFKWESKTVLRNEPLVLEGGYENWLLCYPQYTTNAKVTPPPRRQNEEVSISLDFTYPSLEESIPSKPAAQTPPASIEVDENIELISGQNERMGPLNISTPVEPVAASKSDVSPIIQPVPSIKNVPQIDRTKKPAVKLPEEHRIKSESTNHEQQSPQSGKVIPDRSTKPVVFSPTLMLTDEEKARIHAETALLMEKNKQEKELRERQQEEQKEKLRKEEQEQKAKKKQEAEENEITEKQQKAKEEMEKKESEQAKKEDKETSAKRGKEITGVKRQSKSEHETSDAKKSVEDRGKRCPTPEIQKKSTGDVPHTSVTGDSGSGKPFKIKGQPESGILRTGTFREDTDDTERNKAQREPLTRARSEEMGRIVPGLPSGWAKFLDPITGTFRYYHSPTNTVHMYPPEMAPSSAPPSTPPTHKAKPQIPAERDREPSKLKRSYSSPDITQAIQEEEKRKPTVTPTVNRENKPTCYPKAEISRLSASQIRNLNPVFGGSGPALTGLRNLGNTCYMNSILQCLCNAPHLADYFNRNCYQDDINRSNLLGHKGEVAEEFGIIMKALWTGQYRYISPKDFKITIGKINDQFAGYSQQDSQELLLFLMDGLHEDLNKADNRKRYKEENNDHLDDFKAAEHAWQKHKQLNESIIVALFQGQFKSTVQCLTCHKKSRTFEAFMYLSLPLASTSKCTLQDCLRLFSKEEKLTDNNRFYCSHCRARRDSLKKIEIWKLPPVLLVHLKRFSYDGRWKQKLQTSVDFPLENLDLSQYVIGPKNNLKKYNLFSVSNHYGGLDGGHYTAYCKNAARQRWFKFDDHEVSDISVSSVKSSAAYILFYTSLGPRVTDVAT
Method in brief: as §1

USP9X = USP9X (UniProt Q93008)
Method in brief: as §1

UniProt O00487 = molecular target: UniProt O00487
Method in brief: as §1

Measured: log2 ratio of Biotin-Ahx-Ub-VS probe labelling

Chain of UniProt O00487 (O00487 whole entry): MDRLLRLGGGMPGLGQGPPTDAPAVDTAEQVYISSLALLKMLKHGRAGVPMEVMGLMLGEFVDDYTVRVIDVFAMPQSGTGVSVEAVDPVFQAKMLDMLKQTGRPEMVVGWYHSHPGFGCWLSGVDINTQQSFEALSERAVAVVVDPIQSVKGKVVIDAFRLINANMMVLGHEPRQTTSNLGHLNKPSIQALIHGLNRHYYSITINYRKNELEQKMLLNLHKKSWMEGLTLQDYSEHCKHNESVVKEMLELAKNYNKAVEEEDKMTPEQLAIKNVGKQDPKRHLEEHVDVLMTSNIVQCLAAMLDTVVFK
Chain of USP9X (Q93008 whole entry): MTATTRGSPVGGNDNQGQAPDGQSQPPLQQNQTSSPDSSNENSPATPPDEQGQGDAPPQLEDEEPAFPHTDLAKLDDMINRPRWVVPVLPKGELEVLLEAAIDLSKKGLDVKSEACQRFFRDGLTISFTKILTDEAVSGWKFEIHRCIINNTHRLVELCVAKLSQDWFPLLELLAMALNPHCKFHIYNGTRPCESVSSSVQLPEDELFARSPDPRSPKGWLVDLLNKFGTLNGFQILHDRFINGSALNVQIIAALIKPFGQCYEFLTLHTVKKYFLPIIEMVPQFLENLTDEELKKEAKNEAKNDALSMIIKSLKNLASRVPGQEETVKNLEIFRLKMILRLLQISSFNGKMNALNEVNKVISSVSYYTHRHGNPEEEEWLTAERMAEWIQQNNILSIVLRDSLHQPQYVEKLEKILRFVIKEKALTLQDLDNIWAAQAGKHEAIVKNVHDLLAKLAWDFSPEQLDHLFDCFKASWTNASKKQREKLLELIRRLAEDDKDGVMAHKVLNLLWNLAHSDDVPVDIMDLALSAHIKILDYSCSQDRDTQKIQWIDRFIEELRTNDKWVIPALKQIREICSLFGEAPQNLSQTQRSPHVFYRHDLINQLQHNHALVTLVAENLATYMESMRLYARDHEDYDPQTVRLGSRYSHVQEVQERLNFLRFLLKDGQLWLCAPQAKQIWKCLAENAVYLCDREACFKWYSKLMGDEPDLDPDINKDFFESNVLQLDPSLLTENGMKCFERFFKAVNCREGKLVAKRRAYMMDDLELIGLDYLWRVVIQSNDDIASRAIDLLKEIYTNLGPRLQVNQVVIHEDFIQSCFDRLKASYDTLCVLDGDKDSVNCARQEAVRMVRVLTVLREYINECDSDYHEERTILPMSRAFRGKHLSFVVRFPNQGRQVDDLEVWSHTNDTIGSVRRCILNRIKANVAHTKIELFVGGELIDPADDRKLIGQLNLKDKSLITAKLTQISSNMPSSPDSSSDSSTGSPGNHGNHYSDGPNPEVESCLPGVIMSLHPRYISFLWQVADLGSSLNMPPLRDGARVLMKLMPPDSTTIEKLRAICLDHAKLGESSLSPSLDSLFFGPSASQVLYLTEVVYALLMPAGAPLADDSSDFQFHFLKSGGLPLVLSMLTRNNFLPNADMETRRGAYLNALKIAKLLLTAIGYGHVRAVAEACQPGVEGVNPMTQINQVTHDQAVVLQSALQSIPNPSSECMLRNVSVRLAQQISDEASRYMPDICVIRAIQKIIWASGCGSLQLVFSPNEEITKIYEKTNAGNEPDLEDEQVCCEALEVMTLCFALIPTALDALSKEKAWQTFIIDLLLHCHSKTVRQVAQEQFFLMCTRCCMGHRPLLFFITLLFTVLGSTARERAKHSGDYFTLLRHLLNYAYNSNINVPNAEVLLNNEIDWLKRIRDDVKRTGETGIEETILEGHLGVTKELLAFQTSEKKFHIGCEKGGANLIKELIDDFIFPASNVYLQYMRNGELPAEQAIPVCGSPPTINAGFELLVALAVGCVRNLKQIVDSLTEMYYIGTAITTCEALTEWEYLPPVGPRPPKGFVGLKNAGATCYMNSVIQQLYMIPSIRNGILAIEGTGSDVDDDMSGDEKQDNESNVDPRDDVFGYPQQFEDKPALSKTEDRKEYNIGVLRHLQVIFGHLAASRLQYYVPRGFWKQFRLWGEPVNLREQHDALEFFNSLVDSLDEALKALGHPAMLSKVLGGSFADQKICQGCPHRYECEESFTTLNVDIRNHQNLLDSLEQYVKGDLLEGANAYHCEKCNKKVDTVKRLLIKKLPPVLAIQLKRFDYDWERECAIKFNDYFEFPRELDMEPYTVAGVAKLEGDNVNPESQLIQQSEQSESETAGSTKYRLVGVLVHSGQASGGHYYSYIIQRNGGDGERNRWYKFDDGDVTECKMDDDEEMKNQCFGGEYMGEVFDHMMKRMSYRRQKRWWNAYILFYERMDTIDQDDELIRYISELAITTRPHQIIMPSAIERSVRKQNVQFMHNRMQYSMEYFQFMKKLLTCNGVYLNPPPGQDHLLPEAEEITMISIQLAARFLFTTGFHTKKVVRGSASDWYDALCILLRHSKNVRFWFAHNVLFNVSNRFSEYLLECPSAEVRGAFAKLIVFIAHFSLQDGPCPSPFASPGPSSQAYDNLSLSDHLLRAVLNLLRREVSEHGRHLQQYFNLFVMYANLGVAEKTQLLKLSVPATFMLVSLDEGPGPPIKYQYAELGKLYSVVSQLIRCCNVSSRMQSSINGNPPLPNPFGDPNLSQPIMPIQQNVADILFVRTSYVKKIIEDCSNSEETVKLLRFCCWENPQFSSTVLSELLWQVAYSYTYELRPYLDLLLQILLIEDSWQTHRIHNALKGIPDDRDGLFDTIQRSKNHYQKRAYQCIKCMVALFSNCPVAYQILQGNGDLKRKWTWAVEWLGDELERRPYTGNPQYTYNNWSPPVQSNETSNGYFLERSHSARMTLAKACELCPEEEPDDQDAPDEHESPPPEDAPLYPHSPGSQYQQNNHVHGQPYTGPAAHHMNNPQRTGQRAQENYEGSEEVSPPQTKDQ
Chain of USP46 (P62068 whole entry): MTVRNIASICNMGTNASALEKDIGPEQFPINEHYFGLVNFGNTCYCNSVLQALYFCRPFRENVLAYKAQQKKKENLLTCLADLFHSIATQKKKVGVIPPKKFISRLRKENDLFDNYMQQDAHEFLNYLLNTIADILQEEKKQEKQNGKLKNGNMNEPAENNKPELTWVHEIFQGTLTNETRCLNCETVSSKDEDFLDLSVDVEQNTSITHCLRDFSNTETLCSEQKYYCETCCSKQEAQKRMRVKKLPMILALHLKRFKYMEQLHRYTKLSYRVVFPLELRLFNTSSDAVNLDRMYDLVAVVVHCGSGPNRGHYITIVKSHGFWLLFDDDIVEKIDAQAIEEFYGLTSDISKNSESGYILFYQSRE
Chain of USP7 (Q93009 whole entry, looked up): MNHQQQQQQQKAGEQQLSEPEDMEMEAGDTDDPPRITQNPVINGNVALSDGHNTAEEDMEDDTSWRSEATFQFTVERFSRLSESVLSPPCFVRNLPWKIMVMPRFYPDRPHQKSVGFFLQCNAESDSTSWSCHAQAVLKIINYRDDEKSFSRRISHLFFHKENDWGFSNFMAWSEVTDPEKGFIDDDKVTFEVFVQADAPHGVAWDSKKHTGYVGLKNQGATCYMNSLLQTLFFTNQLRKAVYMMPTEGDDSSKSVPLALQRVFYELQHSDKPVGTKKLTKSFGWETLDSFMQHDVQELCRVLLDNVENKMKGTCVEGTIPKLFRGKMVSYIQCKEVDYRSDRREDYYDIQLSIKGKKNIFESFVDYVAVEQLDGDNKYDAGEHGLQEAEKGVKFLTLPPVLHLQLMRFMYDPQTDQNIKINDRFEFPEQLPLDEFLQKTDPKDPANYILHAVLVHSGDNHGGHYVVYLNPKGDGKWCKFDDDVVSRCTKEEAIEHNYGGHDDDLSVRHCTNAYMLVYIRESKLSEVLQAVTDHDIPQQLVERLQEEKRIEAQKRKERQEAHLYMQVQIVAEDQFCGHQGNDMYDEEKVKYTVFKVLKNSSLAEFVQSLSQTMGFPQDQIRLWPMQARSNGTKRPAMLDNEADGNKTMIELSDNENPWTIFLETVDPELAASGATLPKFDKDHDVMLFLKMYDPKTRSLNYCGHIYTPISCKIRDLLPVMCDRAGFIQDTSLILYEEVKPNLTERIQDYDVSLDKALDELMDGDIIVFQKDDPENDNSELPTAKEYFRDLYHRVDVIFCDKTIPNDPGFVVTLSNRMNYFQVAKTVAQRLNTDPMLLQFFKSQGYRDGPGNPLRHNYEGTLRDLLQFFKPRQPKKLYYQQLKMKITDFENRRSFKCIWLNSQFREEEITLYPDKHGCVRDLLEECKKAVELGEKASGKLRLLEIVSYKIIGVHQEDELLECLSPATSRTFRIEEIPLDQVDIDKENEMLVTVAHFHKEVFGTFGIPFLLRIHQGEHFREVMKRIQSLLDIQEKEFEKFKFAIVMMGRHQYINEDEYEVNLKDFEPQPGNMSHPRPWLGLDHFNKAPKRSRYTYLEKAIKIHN

CCN1C(=O)C2CN(C(=O)CCl)CCN2C1=O (stereo not given)
inactive: USP42 0.369 | USP46 -0.0317 | USP47 0.124 | USP48 -0.1 | USP5 0.0692 | USP54 -0.191 | USP7 -0.307 | USP8 0.0104 | USP9X -0.106 | UniProt O00487 0.00662
